Where “and” joins values, the source holds several entries; their conditions need not be identical. Equal values may be shown once. The whole screen tested about 100,000 compounds, of which about 770 (0.77%) were called active. This is one part of a sample in which actives are shown more often than they occur. Cut-off read from the data, not from the text of the source: active = inhibition above about 50%; inactive = the rest.

The assay concerns the target Gag-Pol polyprotein (Human immunodeficiency virus type 1 group M subtype B (isolate HXB2)) (UniProt P04585). The experiment in a line: RNase H inhibition, HIV 1 Gag Pol polyprotein, FRET biochemical assay, screening (AID 372). Conditions: HIV-1 RT RNase H, FRET RNA/DNA substrate fluorescence; at 10 µM; stronger effect = higher value.
What is called inhibition is the change of the read-out against control, counted positive when it falls. Regarding `C=CCN1C(=O)/C(=C\c2ccc(C)o2)C(=O)NC1=S`, the inhibition is 13% (inactive). For `Cc1ccc(C)c(N2CCN(Cc3ccccc3Br)CC2)c1`, the inhibition was 6% (inactive). The same measure for `CCOc1ccc(C=C2C(=O)NC(=S)NC2=O)cc1`: 12% (inactive). The same measure for `COc1ccc(OCC(=O)Nc2ccc(Br)cc2C(=O)c2ccccc2)cc1`: 51% (active); for `C=CCN1C(=O)/C(=C\c2ccc(-c3cccc(Cl)c3Cl)o2)C(=O)NC1=S`: 55% (active); for `COc1ccc(C=C(C#N)C#N)cc1C`: 44% (inactive). The result for `COc1cccc(C=C2C(=O)NC(=O)NC2=O)c1OC` reads 10% (inactive).

Turning to `O=c1c2ccccc2nc(CSc2ncnc3ccccc23)n1-c1ccccc1`, the inhibition is 16% (inactive).

As to `Cc1cc(-c2ccc(C=C3C(=O)NC(=O)NC3=O)o2)ccc1[N+](=O)[O-]`, the inhibition is 67% (active). In the case of `N#CC(C#N)=Cc1ccc(C(F)(F)F)cc1`, the inhibition is 1% (inactive). The result for `COc1ccc(C2c3c(c4ccccc4oc3=O)Oc3c2c(=O)oc2ccccc32)cc1Cn1nc(C)c([N+](=O)[O-])c1C` reads 16% (inactive); that for `O=C1NC(=S)NC(=O)C1=Cc1ccc(-c2cc(Cl)c([N+](=O)[O-])cc2Cl)o1`, 50% (active).

Turning to `CN1C(=O)/C(=C\c2cn(Cc3ccccc3)c3ccccc23)C(=O)NC1=S`, the inhibition is 15% (inactive). As for `CN1C(=O)NC(=O)/C(=C/c2ccc(-c3ccc([N+](=O)[O-])cc3Br)o2)C1=O`, the inhibition was 26% (inactive). `COc1cc(/C=C2\C(=O)NC(=O)N(c3ccccc3)C2=O)c([N+](=O)[O-])cc1OC`: the inhibition was 5% (inactive). In the case of `Cc1ccccc1N1CCN(Cc2ccc(Cl)cc2Cl)CC1`, the inhibition is 2% (inactive). The result for `COc1ccc(/C=C2/C(=O)N(c3ccccc3)C(=S)N(c3ccccc3OC)C2=O)c(OC)c1` reads 5% (inactive); that for `O=C1NC(=O)C(=Cc2ccc(N3CCOCC3)c([N+](=O)[O-])c2)C(=O)N1`, 0% (inactive); that for `Cc1ccc(C)c(COc2cc(C)cc3oc(=O)c4c(c23)CCC4)c1`, 0% (inactive). On to `O=C1NC(=S)NC(=O)C1=Cc1ccccc1OS(=O)(=O)c1ccc2ccccc2c1`, for which the inhibition was 21% (inactive). Consider `O=C1NC(=S)NC(=O)C1=Cc1ccc(OCc2ccc(Br)cc2)cc1`, for which the inhibition was 59% (active). The same measure for `COc1ccc(Br)cc1CN1CCN(C(=O)COc2ccccc2)CC1`: 42% (inactive); for `CN1C(=O)C(=Cc2ccc(N3CCCCCC3)o2)C(=O)N(C)C1=S`: 26% (inactive); for `O=C(COc1ccc2ccccc2c1)N1CCN(Cc2ccc3c(c2)OCO3)CC1`: 17% (inactive).

As to `CCc1ccc(CN2CCN(C(=O)COc3ccc4ccccc4c3)CC2)cc1`, the inhibition was 19% (inactive). With `Cc1cccc(-n2c(/C=C/c3ccco3)nc3ccccc3c2=O)c1`, the inhibition was 4% (inactive).

Consider `C=CCN1C(=O)NC(=O)/C(=C\c2ccc(O)c(OC)c2)C1=O`, for which the inhibition is 0% (inactive). As to `O=C1NC(=O)C(=Cc2ccccc2F)C(=O)N1`, the inhibition was 3% (inactive). The result for `COc1ccc(O)c(CN2CCN(c3ccccc3OC)CC2)c1` reads 3% (inactive); that for `O=C1NC(=S)NC(=O)C1=Cc1ccc(OCc2cccc(C(=O)O)c2)cc1`, 5% (inactive). The same measure for `O=[N+]([O-])c1ccc(N2CCNCC2)cc1N1CCOCC1`: 3% (inactive); for `O=C1NC(=S)NC(=O)C1=Cc1ccc(-c2ccc([N+](=O)[O-])cc2Br)o1`: 56% (active); for `O=C1NC(=S)NC(=O)C1=Cc1ccc(-c2ccc(Cl)c(Cl)c2)o1`: 0% (inactive). On to `CC(C)OC(=O)N1CCN(/C(N)=N/[N+](=O)[O-])CC1`, for which the inhibition is 7% (inactive). As to `Cc1ccccc1-n1c(/C=C/c2ccc(Br)cc2)nc2ccccc2c1=O`, the inhibition was 3% (inactive). The same measure for `O=C(c1cccs1)C1CN2CCC1CC2` (centres undefined): 0% (inactive); for `CC12CCC3C(CC=C4CC(O)CCC43C)C1C/C(=C\c1ccc([N+](=O)[O-])cc1)C2=O` (centres undefined): 55% (active).

In the case of `COc1ccc(CN2CCN(Cc3cccc(OC)c3)CC2)cc1`, the inhibition was 7% (inactive). The result for `C=CCN1C(=O)NC(=O)C(=Cc2cccn2C)C1=O` reads 0% (inactive); that for `COc1ccc(Br)cc1CN1CCN(C(=O)COc2ccc3ccccc3c2)CC1`, 42% (inactive). As for `Cc1cc(-c2ccc(C=C3C(=O)NC(=S)NC3=O)o2)cc([N+](=O)[O-])c1C`, the inhibition was 35% (inactive). For the compound `O=C1NC(=O)N(c2cccc(Br)c2)C(=O)/C1=C/c1ccco1`, the inhibition is 19% (inactive). The same measure for `O=C1NC(=O)C(=Cc2cccn2-c2ccc(Br)cc2)C(=O)N1`: 50% (active); for `CCN(CC)C(=O)c1ccc(NC(C)=O)cc1`: 9% (inactive); for `COc1ccc(N2C(=O)/C(=C\c3ccoc3)C(=O)NC2=S)cc1`: 44% (inactive). Regarding `Cc1ccc(-c2ccc(C=C3C(=O)NC(=S)NC3=O)o2)cc1[N+](=O)[O-]`, the inhibition was 62% (active).

In the case of `O=[N+]([O-])c1ccccc1CNCCc1ccc(F)cc1`, the inhibition was 1% (inactive).

For `Cc1ccc(OCCn2cc(/C=C3/C(=O)NC(=O)N(Cc4ccco4)C3=O)c3ccccc32)cc1`, the inhibition is 52% (active). Regarding `O=C(O)c1cn(Cc2ccccc2)c2ccccc12`, the inhibition was 8% (inactive). The result for `N#CC(C#N)=Cc1ccc(Cl)cc1Cl` reads 3% (inactive).

On to `O=C1NC(=S)N(c2cccc(Cl)c2Cl)C(=O)/C1=C/c1ccc(-c2ccc(C(=O)O)cc2)o1`, for which the inhibition was 12% (inactive). The same measure for `CCOc1ccc(N2C(=O)CC(=O)NC2=S)cc1`: 11% (inactive). On to `O=C1NC(=S)N(c2cccc(Br)c2)C(=O)/C1=C/c1ccco1`, for which the inhibition is 98% (active). Take `CCOc1cccc(=[O+]CC)c2c(C)oc(C)c12`: the inhibition was 2% (inactive) and 12% (inactive). The result for `O=C1NC(=S)NC(=O)C1=Cc1ccc(-c2cc(Cl)ccc2Cl)o1` reads 0% (inactive). The same measure for `CCOC(=O)C1=C(N)OC(C)=C(C(C)=O)C12C(=O)Nc1ccccc12` (centres undefined): 10% (inactive); for `N/C(=N\[N+](=O)[O-])N/N=C/c1ccc(-c2ccc(Cl)cc2)o1`: 6% (inactive); for `O=C1NC(=S)NC(=O)C1=Cc1cccc(OS(=O)(=O)c2ccc3ccccc3c2)c1`: 53% (active). The same measure for `Cc1ccc(-n2c(C)cc(/C=C3/C(=O)NC(=O)N(Cc4ccco4)C3=O)c2C)cc1`: 16% (inactive). Consider `COc1cccc(C=C2C(=O)NC(=S)NC2=O)c1`, for which the inhibition is 7% (inactive).

For the compound `COc1cc(OC)c(OC)cc1C=C(C#N)C#N`, the inhibition was 4% (inactive). As for `CN1C(=O)NC(=O)/C(=C/c2ccc(-c3cccc([N+](=O)[O-])c3)o2)C1=O`, the inhibition was 14% (inactive). The same measure for `Cc1ccc(-c2nn(-c3ccccc3)cc2C=C2C(=O)NC(=S)NC2=O)o1`: 21% (inactive); for `O=C(COc1ccc2ccccc2c1)N1CCN(Cc2ccccc2C(F)(F)F)CC1`: 51% (active).

(Values after PubChem BioAssay AID372 (MTDP, 2006).)
